Sampled rows, rich in hits. Any-hit rate of the full collection: about 2.9%.
MRP reversal: MRP-mediated drug resistance reversal. H69AR cells + 2 uM doxorubicin, CellTiter-Glo, 72 h. differential viability (reversal), % at 10 µM. hit rate 0.04% among 85,000. AID 602;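 active = viability drop by adding the cancer drug above about 55%, with treated viability meeting a 40% cutoff, limit read from the data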;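 note: viability without doxorubicin minus viability with 2 µM doxorubicin for each compound; larger differential means the compound sensitizes cells more to doxorubicin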
Smad3 FoxH1 inh: blocks human Smad3 binding to FoxH1 peptide; P84022; TR-FRET Smad3/Dy647-FoxH1 peptide binding, europium anti-His; inhibition, % at 25 µM; hit rate 0.29% among 88,000; AID 630;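 active = compounds that reduce the energy-transfer binding signal between the protein and its labelled peptide by more than half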;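 note: 0% = Smad3 plus labelled peptide maximal FRET and 100% = peptide-only background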
MRP1 act: activators of MRP-1. H69AR cells + doxorubicin, viability rescue, CellTiter-Glo. viability increase, % at 10 µM. hit rate 0.61% among 140,000. AID 799;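 active = viability gain under doxorubicin at or above a set limit, the compound median plus 3 SD, cut at about 4.7% in these data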;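 note: MRP-1 overexpressing cells given doxorubicin 25 µM after compound pretreatment; 18-22 h compound pretreatment then 72 h with doxorubicin before readout; 0% = doxorubicin-only wells and 100% = vehicle-treated cells without doxorubicin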
ERa coact inh: blocks coactivator binding to human estrogen receptor alpha; TR-FRET ER-alpha LBD / SRC-1 peptide, estradiol-bound; inhibition, % at 25.6 µM; hit rate 1.7% among 86,000; AID 629; in the data active = inhibition above about 50%;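 note: 0% = receptor plus peptide control and 100% = peptide only without receptor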
ERb coact inh: ER-beta (human) coactivator binding inhibition. Q92731. TR-FRET ER-beta LBD / SRC1-Cy5 peptide binding; receptor agonist-loaded with 1 µM estradiol. inhibition, % at 25.6 µM. hit rate 1.3% among 86,000. AID 633;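 active = compounds whose percent inhibition of the receptor-coactivator binding signal exceeds about 50% in the single-dose screen, limit read from the data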;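 note: 0% = receptor plus peptide wells without compound and 100% = peptide-only wells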
Target sequence (Q92731 whole entry, looked up, the tested form may be a part): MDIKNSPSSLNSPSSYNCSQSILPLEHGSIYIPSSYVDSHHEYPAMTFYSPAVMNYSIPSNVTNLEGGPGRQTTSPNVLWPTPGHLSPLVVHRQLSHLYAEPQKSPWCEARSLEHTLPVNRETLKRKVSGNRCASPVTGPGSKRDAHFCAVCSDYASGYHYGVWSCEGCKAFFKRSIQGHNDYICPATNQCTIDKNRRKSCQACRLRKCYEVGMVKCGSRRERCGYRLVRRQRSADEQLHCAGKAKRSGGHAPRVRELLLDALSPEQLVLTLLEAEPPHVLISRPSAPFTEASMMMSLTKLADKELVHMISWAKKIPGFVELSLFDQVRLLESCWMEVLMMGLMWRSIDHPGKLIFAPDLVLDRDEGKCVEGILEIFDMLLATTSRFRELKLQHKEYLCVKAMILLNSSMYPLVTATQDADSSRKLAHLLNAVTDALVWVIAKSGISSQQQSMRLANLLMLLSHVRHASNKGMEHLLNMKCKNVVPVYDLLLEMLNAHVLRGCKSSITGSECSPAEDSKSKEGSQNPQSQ
ERa SRC1 pot: ER-alpha (human) coactivator binding potentiation; TR-FRET ERalpha-LBD/SRC-Cy5 coactivator binding, 2 h; 100 = basal binding, no effect; coactivator binding (% of control), % at 25.6 µM; hit rate 1.3% among 86,000; in the data active = activity above about 200%;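 note: binding measured in presence of low estradiol as agonist stimulus; 0% = peptide alone without receptor and 100% = receptor with peptide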
* = called active by the depositor; nt = not tested or not shown; [ ] = remark or other dose.

SMILES	MRP reversal	Smad3 FoxH1 inh	MRP1 act	ERa coact inh	ERb coact inh	ERa SRC1 pot
Cc1cc([N+](=O)[O-])cnc1Sc1nccn1C	nt	nt	-2	nt	nt	nt
O=C(O)[C@H]1CCCN1	nt	-3	nt	nt	nt	nt
CC(C)OCCCN1CN(S(=O)(=O)c2cccc(Cl)c2)c2nc3ccccc3nc21	14	8	-2	5	-8	94
CCC(Oc1ccccc1)C(=O)Nc1ccc(-c2nnc(-c3ccco3)o2)cc1 (centres undefined)	16	-6	1	1	-9	118
COc1ccc(Cn2c(O)c(C=Nc3ccc(OC)cc3)c3ccccc3c2=O)cc1	nt	nt	6.4*	nt	nt	nt
CCOc1ccc2[nH]c(=O)c(=O)[nH]c2c1	19	0	0	52*[fluorescence artefact?]	54*	74
C[C@]1(c2ccccc2)O[C@@H]2C[C@H]3[C@@H]4CCC5=CC(=O)C=C[C@@]5(C)[C@@]4(F)[C@H](O)C[C@]3(C)[C@]2(C(=O)CO)O1	nt	4	nt	nt	nt	nt
CCN(CC)S(=O)(=O)c1ccc(NC(=O)COc2c(OC)cccc2OC)cc1	1	1	0	-3	-4	103
CC(C)(C)C(=O)NC(=S)NNC(=O)c1sc2ccccc2c1Cl	nt	nt	-5	nt	nt	nt
CCCOc1ccc(C(=O)Nc2ccc(N3CCN(C(C)=O)CC3)cc2)cc1	nt	nt	6.0*	nt	nt	nt
CC(C)(C)c1nnc2sc(SC/C(O)=C(\C#N)c3nc4ccccc4[nH]3)nn2c1=O	-14	11	-2	69*[fluorescence artefact?]	62*	69
COc1cccc2cc(-c3nc(-c4cccs4)cs3)c(=O)oc12	4	3	0	50*[fluorescence artefact?]	24	86
Cc1ccc(C(=O)Nc2sc3c(c2C(=O)NCc2ccco2)CCCC3)cc1	4	-10	1	7	10	141
CCNc1sc(C(=O)c2cccs2)c(N)c1-c1nc2ccccc2s1	36	6	9.0*	19	20	81
Oc1ccc2ccccc2c1/C=N/n1cnnc1	2	9	-3	-2	7	123
O=C(c1ccco1)N1CCN(C(=O)c2ccc(Cn3cc(Br)cn3)o2)CC1	14	-14	0	2	1	105
COc1ccc(Cn2c(C)c(C)c(C#N)c2NC(=O)Nc2cccc(C)c2)cc1	-8	4	-6	70*[fluorescence artefact?]	50*	76
O=C1CC(c2ccco2)Cc2nc(Nc3nc(-c4ccccc4)c4ccccc4n3)ncc21 (centres undefined)	nt	-2	-3	43	51*[fluorescence artefact?]	98
CC(=O)c1c(COC(=O)c2cccnc2)nc2ccccc2[n+]1[O-]	6	-3	-1	65*[fluorescence artefact?]	57*[fluorescence artefact?]	52
S=c1[nH]nc(-c2cc(-c3ccco3)[nH]n2)n1-c1ccccc1	-33	-11	-4	-6	-14	59
CCOC(=O)c1c(C)nc(-c2ccccc2)nc1N	7	-7	-2	7	5	103
O=C(O)CCN1C(=O)CC(N2C(=O)/C(=C/c3ccc(Cl)cc3)SC2=S)C1=O (centres undefined)	nt	nt	8.0*	nt	nt	nt
c1ccc2c(-c3nc(C4CCCCC4)no3)cc(-c3ccncc3)nc2c1	2	-4	7.6*	34	27	96
CCN(CC)C(=O)CSc1nc(-c2cccs2)cc(-c2cccs2)c1C#N	-4	-10	-4	-14	7	191
O=C(CSc1ccccc1)Nc1ccc(S(=O)(=O)NCC2CCCO2)cc1 (centres undefined)	9	1	-1	2	1	94
SMILES	MRP reversal	Smad3 FoxH1 inh	MRP1 act	ERa coact inh	ERb coact inh	ERa SRC1 pot
O=C(Nc1ccn(Cc2c(F)c(F)cc(F)c2F)n1)c1ccc(COc2cc(Cl)ccc2Cl)o1	nt	nt	3	nt	nt	nt
Oc1ccc(-c2cn3c(n2)SCC3)cc1	19	12	0	-8	67*[fluorescence artefact?]	114
O=c1nc2s/c(=C\c3ccc(-c4ccccc4[N+](=O)[O-])o3)c(=O)n2nc1-c1ccccc1	nt	nt	5.2*	nt	nt	nt
C[C@@H](NC(=O)C1(N)CCCC1)C(=O)O	nt	-7	nt	nt	nt	nt
N=C(N)SCc1cn2ccccc2n1	nt	nt	4.9*	nt	nt	nt
Cc1ccc(C(=O)NC(C)c2ccc(F)cc2)cc1 (centres undefined)	nt	nt	6.3*	nt	nt	nt
CCC1(C)CC(C(CC(=O)O)c2ccc(C)cc2)CCO1 (centres undefined)	-13	-1	0	9	0	106
FC(F)(F)c1cnc(Nc2ccc(N3CCOCC3)cc2)c(Cl)c1	8	-11	-1	63*[fluorescence artefact?]	86*[fluorescence artefact?]	61
Cc1cc(C)c2nc(SCC(=O)N3CC(=O)Nc4ccccc43)c(C#N)cc2c1	-38	6	-6	28	33	461*[fluorescence artefact?]
Cc1nc2cc(-c3ccc(Cl)cc3)nn2c(C)c1CCC(=O)NC(C)c1ccc2c(c1)OCCO2 (centres undefined)	nt	nt	5.5*	nt	nt	nt
CC(C)C1=C[C@@]23CC[C@@H]4[C@](C)(CCC[C@@]4(C)C(=O)O)[C@@H]2C[C@@H]1[C@H](C(=O)O)[C@@H]3C(=O)O	nt	87*	nt	nt	nt	nt

Screening results as filed in PubChem.
